The results in this text go back to PubChem BioAssay (NCI).

Among the test systems are DU-145 prostate; K-562 leukemia; MALME-3M melanoma; MDA-MB-231 breast; RXF 393 renal; SF-268 CNS; SF-295 CNS; SF-539 CNS; UACC-257 melanoma; M14 melanoma; HCT-15 colon; HT29 colon; SNB-75 CNS; SNB-19 CNS; U251 CNS; PC-3 prostate; SK-MEL-5 melanoma; UACC-62 melanoma; LOX IMVI melanoma; SK-MEL-28 melanoma.
Holding throughout (assay): NCI-60 one-dose screen, 48 h (100 = growth as untreated, 0 = no growth, -100 = all killed)
Holding throughout (conditions): 10 µM unless noted

This is part of a sample that, as a whole, favours compounds with a hit. Of some 83,000 tested, about 20% had one in any assay.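 Activity criterion: percent growth below 10, measured after cells in 96-well plates were exposed to a single compound concentration for 48 hours.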 A number with no mark means an inactive call. Calls of active or inactive are those of the source.

Turning to `Cc1ccc(-c2nc(/C=C3/C(=O)Nc4ccccc43)c3ccccn23)cc1`, the growth in the assay on DU-145 prostate is -16.3% (active); in the assay with K-562 leukemia, 81.5%; in the assay on MALME-3M melanoma, 116%; with MDA-MB-231 breast, 85.2%; with RXF 393 renal, 38.2%; in the assay with SF-268 CNS it was 88%. Moreover, the growth in the assay on SF-295 CNS is 91.9%; in the assay with SF-539 CNS, 94.8%; in the assay with UACC-257 melanoma it was 102%; with M14 melanoma, 92.3%; in the assay on HCT-15 colon it was 26.5%; in the assay with HT29 colon it was 42.3%. Further, the growth in the assay with SNB-75 CNS was 88.9%; in the assay on SNB-19 CNS, 99.6%; with U251 CNS it was 85.2%; in the assay with PC-3 prostate, 78.3%; with SK-MEL-5 melanoma, 82.9%; with UACC-62 melanoma, 84.5%. Also, the growth in the assay on LOX IMVI melanoma was 77.1%; with SK-MEL-28 melanoma, 133%.
As for `C[C@@H]1CCC[C@H]1CC(N)C(=O)O` (stereo not given in full), the growth was 106% in the assay on DU-145 prostate; 99% in the assay with K-562 leukemia; 149% in the assay on MALME-3M melanoma; 121% with MDA-MB-231 breast; 117% in the assay on RXF 393 renal; 105% with SF-268 CNS. The growth with SF-295 CNS was 106%; in the assay with SF-539 CNS, 105%; in the assay with UACC-257 melanoma, 106%; in the assay on M14 melanoma, 98.8%; with HCT-15 colon it was 90.6%; with HT29 colon, 116%. For the same compound, the growth was 103% with SNB-75 CNS; 117% in the assay with SNB-19 CNS; 114% with U251 CNS; 96.8% in the assay with PC-3 prostate; 98.5% with SK-MEL-5 melanoma; 116% in the assay with UACC-62 melanoma. The growth in the assay on LOX IMVI melanoma is 91.3%; with SK-MEL-28 melanoma, 108%.
Take `C#Cc1ccc(NC(=O)c2ccc(/C=C/C(=O)c3nccn3C)cc2)cc1`: the growth was -86.8% (active) with DU-145 prostate; 1.98% (active) in the assay with K-562 leukemia; -38.4% (active) with MALME-3M melanoma; -55.7% (active) with MDA-MB-231 breast; -86.3% (active) in the assay on RXF 393 renal; -28.9% (active) in the assay on SF-268 CNS. The growth with SF-295 CNS was -91.2% (active); in the assay with SF-539 CNS, -96.7% (active); with UACC-257 melanoma, -19.6% (active); in the assay on M14 melanoma, -69.8% (active); in the assay on HCT-15 colon, -44.4% (active); with HT29 colon, -17.3% (active). Besides, the growth in the assay on SNB-75 CNS was -98.3% (active); in the assay on SNB-19 CNS, -78.9% (active); in the assay on U251 CNS, -67% (active); in the assay with PC-3 prostate, -56.2% (active); in the assay on SK-MEL-5 melanoma it was -94.3% (active); in the assay with UACC-62 melanoma, -50.7% (active). In addition, the growth in the assay on LOX IMVI melanoma was -93% (active); in the assay on SK-MEL-28 melanoma, -30.7% (active).
Take `CCOC(=O)C1=NN(c2ccccc2)C(=O)/C1=C\N1C(=O)CC(=O)NC1=S`: the growth is 110% in the assay on DU-145 prostate; 98.2% with K-562 leukemia; 97.6% with MALME-3M melanoma; 91.8% in the assay with MDA-MB-231 breast; 117% with RXF 393 renal; 93.9% with SF-268 CNS. Further, the growth with SF-295 CNS was 103%; in the assay on SF-539 CNS it was 100%; with UACC-257 melanoma, 105%; in the assay on M14 melanoma it was 93.7%; with HCT-15 colon, 105%; in the assay on HT29 colon, 99.7%. The growth is 10.6% with SNB-75 CNS; 97.4% in the assay with SNB-19 CNS; 91% with U251 CNS; 96.4% in the assay with PC-3 prostate; 99.6% in the assay with SK-MEL-5 melanoma; 87.5% in the assay with UACC-62 melanoma. For the same compound, the growth in the assay with LOX IMVI melanoma is 93.7%; in the assay on SK-MEL-28 melanoma it was 114%.
As for `COc1ccccc1NC(=O)Cn1cc(CN2CCN(c3ccnc4cc(Cl)ccc34)CC2)nn1`, the growth was 106% in the assay with DU-145 prostate; 83.8% in the assay on K-562 leukemia; 106% in the assay on MALME-3M melanoma; 82.3% with MDA-MB-231 breast; 85.8% with RXF 393 renal; 84% in the assay with SF-268 CNS. In addition, the growth in the assay with SF-295 CNS was 100%; with SF-539 CNS it was 99.3%; in the assay with UACC-257 melanoma it was 106%; in the assay with M14 melanoma it was 106%; in the assay on HCT-15 colon it was 91.8%; in the assay with HT29 colon, 105%. Moreover, the growth in the assay on SNB-75 CNS is 75.2%; in the assay with SNB-19 CNS, 93.2%; in the assay with U251 CNS, 97.1%; with PC-3 prostate, 71.8%; in the assay with SK-MEL-5 melanoma, 73%; in the assay with UACC-62 melanoma, 83.9%. The growth in the assay with LOX IMVI melanoma was 95.1%; in the assay with SK-MEL-28 melanoma, 84.1%.
On to `CCOC(=O)c1[nH]c(=O)c2c(C)nc(-c3ccccc3)cc2c1O`, for which the growth in the assay with DU-145 prostate was 112%; in the assay on K-562 leukemia, 110%; in the assay with MALME-3M melanoma it was 136%; in the assay with MDA-MB-231 breast, 78.8%; in the assay with RXF 393 renal, 112%; in the assay with SF-268 CNS, 106%. Besides, the growth in the assay with SF-295 CNS is 110%; with SF-539 CNS, 106%; in the assay on UACC-257 melanoma, 106%; in the assay with M14 melanoma, 104%; with HCT-15 colon it was 100%; with HT29 colon it was 113%. The growth is 118% with SNB-75 CNS; 104% with SNB-19 CNS; 117% in the assay on U251 CNS; 72.1% in the assay with PC-3 prostate; 96.7% in the assay with SK-MEL-5 melanoma; 109% in the assay on UACC-62 melanoma. Further, the growth in the assay on LOX IMVI melanoma was 112%; in the assay on SK-MEL-28 melanoma, 105%.
For `COc1ccc2[nH]cc(-c3nc(-c4c[nH]c5ccncc45)cs3)c2c1`, the growth in the assay with DU-145 prostate is 32.9%; with K-562 leukemia, -37.9% (active); in the assay with MALME-3M melanoma it was -77.5% (active); in the assay on MDA-MB-231 breast, -35% (active); with RXF 393 renal, -0.983% (active); in the assay on SF-268 CNS, 65.3%. Also, the growth in the assay with SF-295 CNS is -57.1% (active); with SF-539 CNS, -83.4% (active); with UACC-257 melanoma it was 82%; in the assay with M14 melanoma, -74% (active); with HCT-15 colon, -10.2% (active); with HT29 colon, -15.7% (active). In addition, the growth was 76.1% in the assay on SNB-75 CNS; 47.1% with SNB-19 CNS; -49.4% (active) with U251 CNS; 42.4% with PC-3 prostate; 43.3% with SK-MEL-5 melanoma; 84.2% with UACC-62 melanoma. Moreover, the values for the growth in the assay on LOX IMVI melanoma and in the assay on SK-MEL-28 melanoma were -87.4% (active) and -88.5% (active), respectively.
